{
  "source": "PubChem BioAssay AID2763",
  "about": "(National Center for Advancing Translational Sciences (NCATS), 2010)",
  "note": "Results filed as inconclusive are left out. The source made the active and inactive calls. Calls come from the whole dose curve; as a rule, active = well fitted inhibition curve with a large enough effect; inconclusive = small, poorly fitted or top-dose-only effect, or effect the other way; inactive = no such curve, though single readings can be large or run the other way. % is set by controls: 0 for no effect and ±100 for the full control effect; potency is the fitted concentration of half-maximal effect.",
  "data": [
    {"assay": "Concentration response confirmation VP16 counterscreen for inhibitors of ROR gamma transcriptional activity; note: nearly all actives have a fitted effect of over 70% in size", "details": "Drosophila S2 Gal4-VP16 UAS-luciferase, luminescence, 20 h; series mostly up to 46.1 µM; activity change, negative = inhibition: at the top concentration", "method_in_brief": "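Drosophila Schneider cells stably carrying Gal4-VP16 under metallothionein promoter plus UAS-Photinus luciferase. Compound preincubated 1 hr, then 700 uM copper sulfate induction for 20 hr at ambient temperature; luminescence read.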", "values": [
      {"smiles": "Cc1nc2c(-c3ccc(F)cc3)cnn2c(N)c1-c1ccccc1", "Potency": "0.281 µM (active)"},
      {"smiles": "COc1ccc(C(=O)Nc2scc(-c3ccc(Cl)cc3Cl)c2C(N)=O)cc1", "activity change, negative = inhibition": "-28.8% (inactive)"},
      {"smiles": "O=C(COc1ccccc1)NNc1nc2c(F)cccc2s1", "activity change, negative = inhibition": "9.29% (inactive)"},
      {"smiles": "CCOc1ccc(OCc2cccc(C(=O)O)c2)cc1", "Potency": "8.88 µM (active)"},
      {"smiles": "COC1CCCCC1Nc1cc(C)ccc1C", "note": "(centres undefined)", "activity change, negative = inhibition": "-4.68% (inactive)"},
      {"smiles": "COc1ccc(Cl)c(Cn2c(NCc3ccco3)nc3c2c(=O)n(C)c(=O)n3C)c1", "Potency": "1.99 µM (active)"},
      {"smiles": "CCN(CC(=O)NCCc1ccc(Cl)cc1)Cc1nc2ccccc2c(=O)[nH]1", "Potency": "25 µM (active)"},
      {"smiles": "CC(C)CC(=O)NS(=O)(=O)c1ccc(N)cc1", "activity change, negative = inhibition": "-12.3% (inactive)"},
      {"smiles": "Cc1c(OC(C)C(=O)NCc2cccnc2)ccc2c3c(c(=O)oc12)CCCC3", "note": "(centres undefined)", "activity change, negative = inhibition": "-9.89% (inactive)"},
      {"smiles": "Cc1cc(C)nc(-n2nc(C)cc2NC(=O)CNC(C)c2ccccc2)n1", "note": "(centres undefined)", "Potency": "19.9 µM (active)"},
      {"smiles": "CCOC(=O)Cc1nnc(Nc2ccc(C(=O)NC)cc2)c2ccccc12", "activity change, negative = inhibition": "-10.9% (inactive)"},
      {"smiles": "CCOC(=O)Cn1c(CN2CCc3ccccc3C2)nc2c1c(=O)n(C)c(=O)n2C", "Potency": "3.15 µM (active)"},
      {"smiles": "CCCCn1c(CN2CCN(c3ccccc3)CC2)nc2c1c(=O)n(C)c(=O)n2C", "Potency": "8.88 µM (active)"},
      {"smiles": "Cc1ccc(NC(=O)CCN2CCN(C)CC2)cc1", "activity change, negative = inhibition": "3.53% (inactive)"},
      {"smiles": "O=C1NC2=C(C(=O)CCC2)C(c2ccccc2)N1", "note": "(centres undefined)", "activity change, negative = inhibition": "4.06% (inactive)"},
      {"smiles": "O=C(CSc1n[nH]c(=O)n1-c1ccc2c(c1)OCCO2)Nc1ccccc1", "activity change, negative = inhibition": "6.27% (inactive)"},
      {"smiles": "c1csc(CCNc2ncnc3sc4c(c23)CCC4)c1", "Potency": "25 µM (active)"},
      {"smiles": "O=C(Cn1c(=O)oc2ccc(Cl)cc21)Nc1ccon1", "activity change, negative = inhibition": "-9.8% (inactive)"},
      {"smiles": "Cc1ccc(-c2noc(CCC(=O)N(C)c3ccccc3C)n2)cc1", "activity change, negative = inhibition": "3.03% (inactive)"},
      {"smiles": "Cc1ccc(S(=O)(=O)NCc2ccncc2)c(C)c1C", "Potency": "3.97 µM (active)"},
      {"smiles": "COC(=O)c1ccc(OCC(=O)c2ccc(O)cc2O)cc1", "Potency": "1.58 µM (active)"},
      {"smiles": "O=C(CCCN1C(=O)/C(=C/c2ccccc2Cl)SC1=S)Nc1cccnc1", "Potency": "14.1 µM (active)"},
      {"smiles": "COc1nc(N/N=C/c2cc3c(cc2Br)OCO3)nc(N2CCOCC2)n1", "activity change, negative = inhibition": "2.66% (inactive)"},
      {"smiles": "CCCCc1nnc(NC(=O)CS(=O)(=O)Cc2ccccc2)s1", "activity change, negative = inhibition": "7.82% (inactive)"},
      {"smiles": "COc1ccc(C(=O)Nc2cc(-c3ccc(C)cc3)no2)cc1", "activity change, negative = inhibition": "-17.6% (inactive)"},
      {"smiles": "Fc1cccc2sc(Nc3nnc(-c4ccco4)o3)nc12", "Potency": "6.28 µM (active)"},
      {"smiles": "Cc1ccc(S(=O)(=O)NCc2ccncc2)cc1", "Potency": "12.5 µM (active)"},
      {"smiles": "O=C(O)c1ccccc1SC1CC(=O)N(c2ccc3c(c2)OCO3)C1=O", "note": "(centres undefined)", "Potency": "19.9 µM (active)"},
      {"smiles": "COc1ccc2nc(N3C(=O)CNC3=S)sc2c1", "Potency": "8.88 µM (active)"},
      {"smiles": "Cc1ccc(C)c(/C=N/n2cc(-c3ccccc3)[nH]c2=S)c1", "Potency": "9.96 µM (active)"},
      {"smiles": "CCN(C1CCCCC1)S(=O)(=O)c1ccc(S(=O)(=O)NCc2ccncc2)cc1", "Potency": "28.1 µM (active)"},
      {"smiles": "Cc1cc(-c2ccccc2)nc(N2CCC(C(=O)NCc3ccccc3Cl)CC2)n1", "activity change, negative = inhibition": "11.3% (inactive)"},
      {"smiles": "Cc1oc(-c2ccccc2Cl)nc1CSCC(=O)O", "Potency": "7.91 µM (active)"},
      {"smiles": "OCCNc1nc2ccccc2n1-c1ncnc2sc3c(c12)CCC3", "Potency": "15.8 µM (active)"}
    ]}
  ]
}
